Rows were chosen to be rich in hits. Some 19% of all compounds tested hit in one or more screens of this group.
HT1080 IDH1KD tx – HT-1080 IDH1 knockdown cell toxicity (counter line) | AID 686971 | hit rate 2% among 360,000 | Potency, µM (top dose mostly 46.1 µM), for the others: at the top dose activity, negative = toxicity, usual class: cytotoxic | HT-1080 IDH1 knockdown viability, ATP luminescence, 48 h;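 further: potency means the concentration at half of the fitted maximal effect; 0% = DMSO wells and -100% = cell-free medium wells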
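After a 2 h attachment period, IDH1KD HT-1080 cells took pin-transferred compound for 48 h at 37 °C; ATP-based luminescence after 10 min room-temperature reagent incubation reported viability.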
DT40 TDP1 no CPT – qHTS for Inhibitors of human tyrosyl-DNA phosphodiesterase 1 (TDP1): qHTS in cells in absence of CPT; DT40 Tdp1-/- hTDP1 cells, no CPT, ATP luminescence, 48 h; Potency, µM (doses to about 46.2 µM), for inactives: at the highest dose activity change, negative = growth inhibition, most hits filed as inhibitors; hit rate 15% among 420,000; AID 686978, 2013; further: potency means the concentration at half of the fitted maximal effect; nearly all actives have a fitted effect of over 55% in size
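DT40 Tdp1-/-;hTDP1 cells, no CPT (DMSO vehicle only), 400 cells/well; compounds pin-transferred; ≥48 hr, 37 °C; CellTiter-Glo 30 min RT dark, luminescence read.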
TDP1 cell CPT – DT40-hTDP1 cell growth loss with CPT. chicken DT40 Tdp1-/-;hTDP1 cells + 20 nM CPT, ATP luminescence, 48 h. Potency, µM (highest dose often 46.2 µM), for the others: top-dose activity change, negative = growth inhibition, most hits filed as inhibitors. hit rate 12% among 420,000; further: potency means the concentration at half of the fitted maximal effect; nearly all actives have a fitted effect of over 55% in size
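Chicken DT40 Tdp1-/- cells stably complemented with human TDP1 were seeded at 400 cells/well in medium containing 20 nM camptothecin, exposed to pin-transferred compounds, and grown at 37 °C for at least 48 hr. Viability was read as ATP luminescence.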
HT1080-NT tox – kills 2HG-producing HT-1080-NT fibrosarcoma cells; AID 686970; hit rate 1.6% among 360,000; HT-1080-NT fibrosarcoma viability, CellTiter-Glo ATP luminescence, 48 h; Potency, µM (doses to about 46.1 µM), without a hit: at the top dose activity, negative = less viability, actives largely listed as cytotoxic;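 further: NT is the 2HG producing partner of a matched IDH1 knockdown line; potency means the concentration at half of the fitted maximal effect; 0% = DMSO-treated cells and -100% = media-only wells without cells; nearly all actives have a fitted effect of over 55% in size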
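Toxicity toward the 2HG-producing NT line was scored as %Activity, normalised to DMSO and no-cell wells, from CellTiter-Glo luminescence after 48 hours' treatment.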
IL-1B inflam inh – inflammasome signaling inhibition, IL-1 beta readout; THP-1 LPS/ATP IL-1B secretion, AlphaLISA, 16 h; hits give low values; activity change, % at 57.5 µM; hit rate 4.7% among 360,000; in the data active means activity change below about -50%; inconclusive means mostly about -30% to -49%
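THP-1 cells pretreated 1 hr with compounds (up to 57.5 uM final), then stimulated with LPS (250 ng/mL final) plus ATP (1.25 mM final); secreted IL-1B measured by AlphaLISA after 16 hr, decreased signal indicating inhibition.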
Starred values were filed as active, the others as inactive; i = inactive; ? = inconclusive; / = no result shown; ! = not active in a repeat; [ ] = remark or other dose. Unless noted, the call rests on the fitted dose curve; in most records, active means well fitted curve in the direction sought with a large enough effect; inconclusive means small, poorly fitted or top-dose-only effect, or another doubt; inactive means no such curve, though single readings can be large; an effect the other way counts as inactive or inconclusive. Unless noted, on the % scale 0 is the no-effect control and ±100 the full control effect.

SMILES	HT1080 IDH1KD tx	DT40 TDP1 no CPT	TDP1 cell CPT	HT1080-NT tox	IL-1B inflam inh
CCN(C(=O)CSc1nnc(-c2cc(OC)c(OC)c(OC)c2)o1)c1ccccc1	/	5.8µM*	15µM*	/	/
COc1ccc(OCC(O)CNS(=O)(=O)c2ccc(NC(C)=O)cc2)cc1 (stereo unspecified)	-1%	10%	-6%	0%	i
Cc1nc2ccc(Cl)cc2n1C	9%	-7%	-8%	10%	-1
CC(=O)Nc1ccc(OC[C@@H](O)CNC(C)C)cc1	/	-7%	21%	/	/
COC(=O)C1=C(C)N(Cc2ccccc2)C(=NCc2ccco2)N[C@H]1c1cccc(F)c1	2%	18µM*	12µM*	-1%	?
O=C(c1ccc2c(c1)N(Cc1cccc(F)c1)C(=O)c1ccccc1S2)N1CCCC1	/	?	21µM*	/	/
O=C(c1ccccc1)c1cc([N+](=O)[O-])ccc1N1CCOCC1	0.73µM*	0.82µM*	0.73µM*	1µM*	31
CCCCC(=Nc1ccccc1OC)C1=C(O)CC(c2ccccc2)CC1=O (stereo unspecified)	6%	-29%	-13%	13%	12
CCC(=O)N1c2ccc(S(=O)(=O)CCC(=O)N3CCN(c4ccc(F)cc4)CC3)cc2CC1C (stereo unspecified)	/	13µM*	15µM*	/	/
CCOc1ccc(NC(=O)CN(C)C(=O)CCNC(=O)c2ccco2)cc1OCC	4%	15%	12%	-1%[9.24 µM]	-6
FC(F)(F)c1cnc2c(c1)Nc1ccccc1S2	6%	21µM*	?	5%	-16
Cc1ccc(C(=O)c2cn(CC(=O)NCc3ccccc3)c3nc(C)ccc3c2=O)cc1	/	-2%	-12%	/	/
Cc1ccc(OCC(=O)Nc2ccccc2C(=O)OCc2cc(=O)n3c(C)csc3n2)cc1	/	21µM*	16µM*	/	/
CC(NC(=O)Nc1cccc([N+](=O)[O-])c1)(C(F)(F)F)C(F)(F)F	16µM*	?	3.7µM*	?	0
C[C@H](NC(=O)/C=C/[C@H]1O[C@@H](n2ccc(=O)[nH]c2=O)[C@H](O)[C@@H]1O)C(=O)O	26%	-5%	-1%	14%	10
CN1CCc2cc3c(cc2[C@@H]1[C@@H]1C(=O)Oc2c1ccc1c2OCO1)OCO3	/	-13%	-4%	/	/
CC1COc2c(N3CCN(C)CC3)c(F)cc3c(=O)c(C(=O)O)cn1c23 (stereo unspecified)	6%	13µM*!	21µM*!	1%	-21
OC(c1ccc(Cl)c(Cl)c1)c1ncc(-c2ccccc2C(F)(F)F)[nH]1 (stereo unspecified)	?	18µM*	?	?	-12
C/C(=N\NC(=S)NCc1ccccc1)c1ccc(C#N)cc1	-2%	7%	-10%	3%	0
CC(C)[Si]1(C(C)C)OCC2OC(n3cnc4c(N)ncnc43)C(N)C2O[Si](C(C)C)(C(C)C)O1 (stereo unspecified)	?	12µM*	13µM*	-18%	?
COc1cccc(NC(=O)Nc2nc(-c3ccc(OC)c(OC)c3)cs2)c1	7.3µM*	7.3µM*	18µM*	12µM*	-104*
COc1ccc(C(=O)C=Cc2cccs2)c(O)c1	-18%	?	?	-19%	-54*
CN(C)CCNC(=O)COc1cccc(Cl)c1	20%	-3%	5%	3%	-10
Cc1cc(C(=O)Cn2nc(C(=O)O)c3ccccc3c2=O)c(C)n1CCc1ccc(F)cc1	?	?	16µM*	-11%	-5
CCCCc1ccc(C2C3=C(CC(C)(C)CC3=O)NC3=C2C(=O)c2ccccc23)cc1 (stereo unspecified)	-19%	?	?	-6%	?
SMILES	HT1080 IDH1KD tx	DT40 TDP1 no CPT	TDP1 cell CPT	HT1080-NT tox	IL-1B inflam inh
COC(=O)c1ccc2c(c1C(=O)OC)CN(S(=O)(=O)C(C)(C)C)[C@H]2CCO	7%	-4%	-20%	7%	5
O=C1COc2ccc(-c3cc(-c4ccccc4)c4c(n3)-c3cc(Cl)ccc3OC4)cc2N1	/	1.2µM*	3.3µM*	/	/
CCNC(=O)C1(C)CCCN(Cc2ccc(-c3ccccc3)o2)C1 (stereo unspecified)	-11%	23µM*	23µM*	8%	-25
N#C/C(=C\c1cccs1)C(=O)NCc1ccccc1	-1%	21µM*	12µM*	0%	-3
O=C(CN1CCN(c2ccc(F)cc2)CC1)N(C1CCCC1)C1CCS(=O)(=O)C1 (stereo unspecified)	-9%	9%	6%	9%	-4
O=C(Nc1nccs1)c1ccc(Cl)c([N+](=O)[O-])c1	1%	3%	5%	-3%	-69*
Cc1cccc(Cc2c(C)nc3nc(SCC(=O)NCc4ccc(F)cc4)nn3c2C)c1	/	23µM*	16µM*	/	/
O=C(NN1CC(C(=O)OCc2ccccc2F)CC1=O)c1ccccc1 (stereo unspecified)	2%	23%	-8%	-4%	-10
Clc1cccc(CNCCCSc2ncccn2)c1	2%	-24%	-18%	-2%	-16
C[C@H](CO)N1C[C@H](C)[C@@H](CN(C)C(=O)Nc2ccc(C(F)(F)F)cc2)Oc2ccc(NC(=O)C3CCCCC3)cc2C1=O	-2%	?	?	-3%	-53*
Cc1ccc(C)c(NC(=O)c2cc(S(=O)(=O)NCCC3=CCCCC3)ccc2F)c1	/	21µM*	?	/	/
Cc1cc(=O)[nH]c2cc(O)ccc12	-6%	4%	5%	9%	23
CCCCNc1nc2c(c(=O)n(Cc3ccc(Cl)c(Cl)c3)c(=O)n2C)n1C	/	29µM*	?	/	/
C[N+]1(C)CCC(=C2c3ccccc3CC(=O)c3sccc32)CC1	?	?	26µM*	-21%	-6
CCn1cc(C(=O)OC)c(=O)c2cc(S(=O)(=O)N(C)C3CCCCC3)ccc21	-5%	-47%	?	-11%	-5
COc1ccccc1N(/N=C1\Sc2ccccc2C1=O)C(C)=O	-7%	-100%	-97%	-9%	-7
CCN(CC)c1cc(C)c2cc(NC(=O)c3cccc(F)c3)ccc2n1	/	23µM*	?	/	/
CCn1cc(C(=O)N2CCCC2)c(=O)c2cc(S(=O)(=O)N3CCOCC3)ccc21	-6%	28%	-22%	-12%	15
CCC1CN(CCNC(=O)c2ccccc2-n2cccn2)Cc2cc(OC)ccc2O1 (stereo unspecified)	/	-1%	-7%[9.04 µM]	/	/

Screens as filed in PubChem.
